A number with no mark means an inactive call. Active and inactive are the calls of the source.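 Rule for the calls, unless noted: active = mean inhibition over 43.08%, the solvent-only control mean plus 3 SD; inactive = the rest.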

For assay [1], the target named is Nuclear receptor coactivator 3 (Homo sapiens) (UniProt Q9Y6Q9). Put plainly: SRC3 coactivator transcriptional activity inhibitors, confirmation, cell-based, luminescence, quadruplicate (AID 588792).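 Note: 0% = DMSO treated cells and 100% = gossypol at 36 µM.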 The following applies: HEK293 GAL4-SRC3 luciferase reporter, at 3.6 µM, active compounds read high.
Assay [2] has as its system transactivating tegument protein VP16 (Human herpesvirus 1), Gal4-VP16 luciferase reporter. Put plainly: VP16 transactivation inhibitors, counter-screen for SRC3 inhibitor project, cell-based, luminescence, high throughput (AID 588794; in the data active = inhibition above about 30%). The following applies: mammalian cells, VP16-driven luciferase reporter luminescence; at 3.6 µM; active compounds read high.

Chain of Nuclear receptor coactivator 3 (Homo sapiens) (Q9Y6Q9 whole entry, looked up, the tested form may be a part): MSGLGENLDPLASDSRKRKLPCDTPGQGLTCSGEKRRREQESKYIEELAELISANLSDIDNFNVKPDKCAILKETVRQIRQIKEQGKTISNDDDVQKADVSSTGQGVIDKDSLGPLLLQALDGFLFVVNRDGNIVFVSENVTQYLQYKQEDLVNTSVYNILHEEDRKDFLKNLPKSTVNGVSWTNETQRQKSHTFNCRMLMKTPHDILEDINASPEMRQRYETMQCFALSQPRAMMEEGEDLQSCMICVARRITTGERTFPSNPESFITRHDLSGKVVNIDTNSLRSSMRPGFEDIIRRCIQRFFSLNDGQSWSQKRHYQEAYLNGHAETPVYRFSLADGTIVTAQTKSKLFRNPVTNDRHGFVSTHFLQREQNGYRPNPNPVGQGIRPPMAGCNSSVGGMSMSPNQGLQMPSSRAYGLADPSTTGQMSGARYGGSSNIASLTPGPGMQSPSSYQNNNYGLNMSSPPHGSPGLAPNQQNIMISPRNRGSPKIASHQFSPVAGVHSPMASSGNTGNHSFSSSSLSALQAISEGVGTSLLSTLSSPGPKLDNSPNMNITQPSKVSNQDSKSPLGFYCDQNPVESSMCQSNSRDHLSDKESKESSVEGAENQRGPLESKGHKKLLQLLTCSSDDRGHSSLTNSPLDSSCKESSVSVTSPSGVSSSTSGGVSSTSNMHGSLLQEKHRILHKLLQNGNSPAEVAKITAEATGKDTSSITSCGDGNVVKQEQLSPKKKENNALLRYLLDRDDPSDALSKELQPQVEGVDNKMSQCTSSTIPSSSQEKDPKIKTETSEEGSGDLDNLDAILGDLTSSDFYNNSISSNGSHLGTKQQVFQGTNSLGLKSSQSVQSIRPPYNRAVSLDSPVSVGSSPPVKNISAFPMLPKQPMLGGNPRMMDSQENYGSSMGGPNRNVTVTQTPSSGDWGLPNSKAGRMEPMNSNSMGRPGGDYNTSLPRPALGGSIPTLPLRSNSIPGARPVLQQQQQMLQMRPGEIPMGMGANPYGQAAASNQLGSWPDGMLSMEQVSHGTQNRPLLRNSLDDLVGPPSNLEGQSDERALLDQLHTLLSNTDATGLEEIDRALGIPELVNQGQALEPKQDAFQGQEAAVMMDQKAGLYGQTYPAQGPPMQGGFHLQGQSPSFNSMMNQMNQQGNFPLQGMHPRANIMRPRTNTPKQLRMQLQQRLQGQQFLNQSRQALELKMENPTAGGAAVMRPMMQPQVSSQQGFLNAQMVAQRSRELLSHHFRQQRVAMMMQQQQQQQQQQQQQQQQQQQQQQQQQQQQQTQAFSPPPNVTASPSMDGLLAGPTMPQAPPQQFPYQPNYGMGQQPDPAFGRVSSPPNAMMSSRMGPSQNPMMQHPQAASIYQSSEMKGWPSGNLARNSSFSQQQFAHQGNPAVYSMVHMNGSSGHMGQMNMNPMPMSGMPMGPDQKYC

On to `Cc1ccc2occ(/C=N/NC(=O)c3ccccc3Br)c(=O)c2c1`, for which the inhibition in assay [1] was 40.7%; in assay [2], 28.5%.

For `C=C[C@@H]1c2c(F)cccc2N(S(=O)(=O)c2ccc(C)cc2)[C@H](c2ccc(OC(C)=O)cc2)C1(C#N)C#N`, the inhibition in assay [1] is 10.4%; in assay [2], 3.61%.

With `COc1cccc(N2CCN(CC(=O)Nc3ccccc3C(=O)NCc3ccccc3)CC2)c1`, the inhibition in assay [1] was -32.3%; in assay [2], 7.53%.

As to `OC[C@H]1O[C@@H](Oc2ccc(O)cc2)[C@H](O)[C@@H](O)[C@@H]1O`, the results for the inhibition in assay [1] and in assay [2] were 7.6% and -4.32%, respectively.

In the case of `COc1ccc(CNC(=O)[C@H](Cc2ccccc2)NC(=O)C2CCN(C(=O)[C@H](C)N)CC2)cc1`, the inhibition in assay [1] was 12.2%; in assay [2], -2.01%.

For `COc1ccc(C(Cl)=C(C=O)c2ccc(OC)c(OC)c2)cc1OC`, the inhibition in assay [1] was 22.3%; in assay [2], -10.7%.

Turning to `CC1CC(C)CN(c2nc(NCc3ccco3)nc(N)c2[N+](=O)[O-])C1` (stereo unspecified), the inhibition in assay [1] was 9.73%; in assay [2], 9.4%.

Turning to `COc1ccc(NC(=O)C2CCN(S(=O)(=O)c3ccc4c(c3)CC(C)N4C(C)=O)CC2)cc1OC` (stereo unspecified), the inhibition in assay [1] is 9.24%; in assay [2] it was 5.82%.

Consider `CC1CCc2c(sc(NC(=O)c3ccco3)c2C(=O)O)C1` (stereo unspecified), for which the inhibition in assay [1] was 18.1%; in assay [2], 36.3% (active).

Consider `FC(F)(F)c1cccc(-c2nc3nc(Cl)c(Cl)nc3[nH]2)c1`, for which the inhibition is -12% in assay [1] and 31.5% (active) in assay [2].

`CCCCCCCN1C2=NCCCN2c2ccccc21`: the inhibition in assay [1] was -5.13%; in assay [2] it was 21%.

For `CN1C/C(=C/c2cccnc2)C(=O)/C(=C/c2cccnc2)C1`, the inhibition is 23.5% in assay [1] and 54.1% (active) in assay [2].

Consider `O=C(Nc1ccc(S(=O)(=O)Nc2ccc(F)cc2)cc1)c1ccc(CN2CCOCC2)cc1`, for which the results for the inhibition in assay [1] and in assay [2] were 7.38% and 38.6% (active), respectively.

In the case of `CCCn1c(C)cc(C(=O)COc2ccc(C)nc2[N+](=O)[O-])c1C`, the inhibition in assay [1] was 11.3%; in assay [2], 6.56%.

On to `Cc1ccc(OCC(O)CN2CCN(CC(O)COC(C)C)CC2)c(C(C)(C)C)c1` (stereo unspecified), for which the inhibition in assay [1] is 8.73%; in assay [2], 13.2%.

Take `O=C(N/N=C/c1c(O)ccc2ccccc12)c1ccc(CO)nc1`: the inhibition is 26.3% in assay [1] and 41.3% (active) in assay [2].

Consider `CC1CCc2sc3ncnc(N4CCOCC4)c3c2C1` (stereo unspecified), for which the values for the inhibition in assay [1] and in assay [2] were 32.5% and 29.8% (active), respectively.

As to `CC(C)(C)CNC(=O)[C@]1(C)CCC[C@@]2(C)C3CC[C@@]4(C)C[C@]3(CCC21)CC4=O` (stereo partly specified), the inhibition in assay [1] was 9.18%; in assay [2] it was 17.9%.

Regarding `O=C(OC1C2CCC1C1CN(CCc3ccccc3)CC12)c1ccccc1` (stereo unspecified), the inhibition in assay [1] is 11.2%; in assay [2], 18%.

`OCC(O)C(O)C(O)C(O)C1NCCS1` (stereo unspecified): the inhibition in assay [1] is -6.42%; in assay [2], -4.51%.

In the case of `COCC(C)NS(=O)(=O)c1ccc(C(=O)NC(Cc2ccccc2)c2ccccc2)cc1` (stereo unspecified), the inhibition in assay [1] is 17.7%; in assay [2], 0.32%.

Turning to `COc1ccc(CCNC(=O)COC(=O)Cc2cccc3ccccc23)cc1`, the inhibition in assay [1] is -2.4%; in assay [2] it was -9.98%.

For `N=c1c(C(=O)NCC2CCCO2)cc2c(=O)n3ccccc3nc2n1Cc1cccnc1` (stereo unspecified), the inhibition was -8.73% in assay [1] and -5.19% in assay [2].

With `CCSc1nsc(NC(=O)Nc2cccc(F)c2)n1`, the figures for the inhibition in assay [1] and in assay [2] were 13.2% and 15.4%, respectively.

As to `COc1ccc(C(=O)Nc2ccc(N3CCN(C(=O)c4ccccc4C)CC3)cc2)cc1`, the inhibition was 28.4% in assay [1] and 25.1% in assay [2].

Consider `Cc1cccc(N2C(=O)c3cccnc3C2=O)c1`, for which the inhibition in assay [1] is 3.71%; in assay [2], -4.38%.

In the case of `COc1ccc(-n2c(-c3ccc(Br)cc3)c[n+]3c2CCCCC3)cc1`, the inhibition in assay [1] was -0.37%; in assay [2], 16.2%.

Turning to `COc1cc(NC(=O)c2cc3ccccc3cc2OC)ccc1NC(=O)c1cccs1`, the inhibition in assay [1] was 4.37%; in assay [2], -1%.

For the compound `COc1cc2c(C#N)c(N3CCOCC3)nc(N)c2c(N)n1`, the inhibition in assay [1] was -5.11%; in assay [2], 0.07%.

Take `COc1ccc(C(=O)NN(C)c2nc(C(F)(F)F)nc3ccccc23)cc1`: the values for the inhibition in assay [1] and in assay [2] were 51.1% (active) and 35.3% (active), respectively.

In the case of `CC1CN(Cc2ccccc2)c2nc3c(c(=O)n(CC(N)=O)c(=O)n3C)n2C1` (stereo unspecified), the values for the inhibition in assay [1] and in assay [2] were 0.26% and -4.77%, respectively.

On to `Cc1oc(S(=O)(=O)N(C)C)cc1C(=O)Nc1ccc(Cl)cc1`, for which the results for the inhibition in assay [1] and in assay [2] were -1.4% and 8.66%, respectively.

Turning to `Cc1ccc(N/C(N)=N/c2nc(C)cc(C)n2)cc1`, the inhibition in assay [1] was -9.39%; in assay [2] it was -6.71%.

(Values after PubChem BioAssay.)
